In PubChem BioAssay AID1159580 (chemical genetic matrix, 2015):
Out of some 5,500 compounds screened, about 2,000 (36%) were called active. About 18% were inconclusive and are not listed. Cut-off read from the data, not from the text of the source: active = normalized growth mostly below about 0.91 (no sharp cut-off); inconclusive = no clear call, values can overlap the other calls; inactive = mostly above about 0.92. The list shows a part of the results.

Assay: chemical genetic growth profiling, strain panel (AID 1159580);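 note: tested at 20 µM; growth read once vehicle control cultures reached saturation at 30 °C; 1 = growth at the plate median or of vehicle wells; lower values mean less growth of the strain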
Details: S. cerevisiae deletion strains, growth OD

Measured: normalized growth

C[C@H]1CC2C3CCC4=CC(=O)C=C[C@]4(C)[C@@]3(Cl)[C@@H](O)C[C@]2(C)[C@@]1(O)C(=O)CO (stereo partly drawn)
inactive: locus YAL013W, strain DEP1, hits give low values 0.982 | locus YAL040C, strain CLN3, hits give low values 1.03 | locus YCL061C, strain MRC1 (second series), hits give low values 1.01 | locus YER002W, strain NOP16, hits give low values 0.997 | locus YGR078C, strain PAC10, hits give low values 0.989 | locus YGR229C, strain SMI1, hits give low values 0.994 | locus YJR075W, strain HOC1, hits give low values 1.01 | locus YMR263W, strain SAP30, hits give low values 1.01 | locus YNL153C, strain GIM3, hits give low values 0.981 | locus YNL175C, strain NOP13, hits give low values 0.994 | locus YNL197C, strain WHI3, hits give low values 0.934 | locus YNL224C, strain SQS1, hits give low values 0.967 | locus YOR083W, strain WHI5 (second series), hits give low values 0.954
